PubChem BioAssay (NCI)
This is part of a sample that, as a whole, favours compounds with a hit. Of some 79,000 tested, about 15% had one in any assay. Unmarked numbers belong to inactive results. Active and inactive are the calls of the source. Rule as the data show it: active = growth inhibition above about 70%; inactive = the rest.

How the values were obtained:
[1] = NCI Yeast Anticancer Drug Screen. Data for the rad50 strain (AID 155);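 also: 0% = growth of vehicle-only cultures of the same strain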; details: S. cerevisiae rad50 strain growth inhibition; at 50.0 µM; stronger effect = higher value
Summary of the method: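 Yeast carrying a defined DNA repair defect were exposed to test compounds, and growth was compared with vehicle-treated controls to give percent inhibition.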

[2] = NCI Yeast Anticancer Drug Screen. Data for the mec2-1 strain (AID 157); details: S. cerevisiae mec2-1 strain, at 50.0 µM, stronger effect = higher value
Summary of the method: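 Strain: mec2-1 (DNA repair/cell cycle alteration). Compound exposure, then growth measured; inhibition expressed relative to vehicle.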

[3] = NCI Yeast Anticancer Drug Screen. Data for the sgs1 mgt1 strain (AID 161);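 also: 0% = growth of cultures given vehicle only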; details: S. cerevisiae sgs1 mgt1 strain, at 50.0 µM, stronger effect = higher value
Summary of the method: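 Test agents were incubated with a DNA-repair-mutant yeast strain. Growth was then read and compared against vehicle-treated controls.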

[4] = NCI Yeast Anticancer Drug Screen. Data for the cln2 rad14 strain (AID 165);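 also: 0% = growth equal to vehicle treated cultures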; details: S. cerevisiae cln2 rad14 strain, at 50.0 µM, stronger effect = higher value
Summary of the method: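 Compounds are applied to the cln2 rad14 yeast strain, and growth is then compared with that of vehicle-treated cultures to give inhibition.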

[5] = NCI Yeast Anticancer Drug Screen. Data for the bub3 strain (AID 167); details: S. cerevisiae bub3 mutant strain, at 50.0 µM, stronger effect = higher value
Summary of the method: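 Compounds were applied to a genetically altered yeast strain carrying a cell-cycle control defect. Growth inhibition was scored against vehicle-treated controls.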

[6] = NCI Yeast Anticancer Drug Screen. Data for the mlh1 rad18 strain (AID 175); details: S. cerevisiae mlh1 rad18 strain growth inhibition; at 50.0 µM; stronger effect = higher value
Summary of the method: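 Read-out is yeast growth inhibition, calculated against vehicle-only controls. The compound was applied to a strain engineered with DNA damage repair alterations.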

CS(=N)(=O)CCC(N)C(=O)O (stereo not given) (tested in a mixture with another compound)
growth inhibition [1]: 4.7%
growth inhibition [2]: 21.2%
growth inhibition [3]: -12.8%
growth inhibition [4]: -1.95%
growth inhibition [5]: 17.8%
growth inhibition [6]: 2.1%

COCC(C)OC(=O)Cc1ccccc1 (stereo not given)
growth inhibition [1]: -10.9%
growth inhibition [2]: -8.2%
growth inhibition [3]: -8.6%
growth inhibition [4]: -85.6%
growth inhibition [5]: -49.1%
growth inhibition [6]: -31.1%

CN1C(=O)C2(c3ccccc31)C1CC3C(CO1)C1C2C3(CO)CN1C#N (stereo not given)
growth inhibition [1]: 34.1%
growth inhibition [2]: 12.9%
growth inhibition [3]: -39.2%
growth inhibition [4]: 1.1%
growth inhibition [5]: -22.1%
growth inhibition [6]: -6.8%

O=C(Nc1ccc(Cl)cc1C(=O)c1ccccc1)c1ccc([N+](=O)[O-])cc1
growth inhibition [1]: -1.4%
growth inhibition [2]: -3.1%
growth inhibition [3]: -0.5%
growth inhibition [4]: -40.1%
growth inhibition [5]: 4.2%
growth inhibition [6]: 12.8%

CC(C)NCc1ccccc1
growth inhibition [1]: -4.25%
growth inhibition [2]: -12.3%
growth inhibition [3]: 19.5%
growth inhibition [4]: 9.8%
growth inhibition [5]: 7.35%
growth inhibition [6]: -6.05%

CCC1(CCOc2ccccc2)C(=O)NC(=O)NC1=O
growth inhibition [1]: -10.9%
growth inhibition [2]: -1.45%
growth inhibition [3]: 1.3%
growth inhibition [4]: -6.55%
growth inhibition [5]: 1.6%
growth inhibition [6]: -1.85%

CC1(C)N=C(N)N=C(N)N1c1ccc(OCCCOc2ccc(S(=O)(=O)F)cc2)cc1
growth inhibition [1]: 35.1%
growth inhibition [2]: 72.8% (active)
growth inhibition [3]: 89.1% (active)
growth inhibition [4]: -7.65%
growth inhibition [5]: 31.5%
growth inhibition [6]: 84.5% (active)

O=C(O)CCC(=O)CCl
growth inhibition [1]: 7%
growth inhibition [2]: 1.35%
growth inhibition [3]: 1.2%
growth inhibition [4]: -12.6%
growth inhibition [5]: 0.9%
growth inhibition [6]: 1%

Cc1nccc2c1[nH]c1ccccc12
growth inhibition [1]: 6.5%
growth inhibition [2]: 5.7%
growth inhibition [3]: -15.4%
growth inhibition [4]: -5.65%
growth inhibition [5]: 2.5%
growth inhibition [6]: 2.3%

CN1C(=O)N(C)C(O)C(Cl)(Cl)C1=O (stereo not given)
growth inhibition [1]: -4.75%
growth inhibition [2]: 10.1%
growth inhibition [3]: 13.6%
growth inhibition [4]: 30.6%
growth inhibition [5]: 26.1%
growth inhibition [6]: 11.6%

[CH3][Hg][O]C(C)=O
growth inhibition [1]: 99.5% (active)
growth inhibition [2]: 99.9% (active)
growth inhibition [3]: 99.7% (active)
growth inhibition [4]: 99.5% (active)
growth inhibition [5]: 99.7% (active)
growth inhibition [6]: 99.7% (active)

O=S1(=O)OCCOS(=O)(=O)C1(Cl)Cl
growth inhibition [1]: -32.6%
growth inhibition [2]: -41.5%
growth inhibition [3]: -18%
growth inhibition [4]: -11.4%
growth inhibition [5]: -31.6%
growth inhibition [6]: -8.65%

BrCCCBr
growth inhibition [1]: 15.1%
growth inhibition [2]: 5.8%
growth inhibition [3]: 14.4%
growth inhibition [4]: 10.7%
growth inhibition [5]: 12.4%
growth inhibition [6]: 21.3%

[CH3][Sb]1([CH3])([I])[CH2]CC[CH2]1
growth inhibition [1]: -6.55%
growth inhibition [2]: -5.35%
growth inhibition [3]: -5.75%
growth inhibition [4]: -11.1%
growth inhibition [5]: 27.2%
growth inhibition [6]: 33.9%

CN(C)CCCNc1c2c(nc3ccc(Cl)cc13)CCCC2
growth inhibition [1]: -1.2%
growth inhibition [2]: -20.4%
growth inhibition [3]: -31.8%
growth inhibition [4]: 6.6%
growth inhibition [5]: 9.15%
growth inhibition [6]: -7.3%

N#CC(C#N)=Cc1cccc(F)c1
growth inhibition [1]: 37%
growth inhibition [2]: 25.2%
growth inhibition [3]: 19.4%
growth inhibition [4]: 15.6%
growth inhibition [5]: 20.2%
growth inhibition [6]: 31.9%

ClCCN(CCCl)CC(Cl)COc1cccc2ccccc12 (stereo not given)
growth inhibition [1]: 12.2%
growth inhibition [2]: 11.6%
growth inhibition [3]: 31.5%
growth inhibition [4]: -1.6%
growth inhibition [5]: 25.2%
growth inhibition [6]: 30.4%

ClCCN(CCCl)c1ccc(CCCCN2CCCCC2)cc1
growth inhibition [1]: 20.2%
growth inhibition [2]: 23.2%
growth inhibition [3]: 21.2%
growth inhibition [4]: 14.2%
growth inhibition [5]: 19.2%
growth inhibition [6]: 47%

CC(I)C(N)=O (stereo not given)
growth inhibition [1]: -16.6%
growth inhibition [2]: -19.7%
growth inhibition [3]: -19.5%
growth inhibition [4]: -4.15%
growth inhibition [5]: -4%
growth inhibition [6]: -17%

CCOC(=O)C[S][Sn]([Cl])([Cl])[S]CC(=O)OCC
growth inhibition [1]: 0.6%
growth inhibition [2]: -1.15%
growth inhibition [3]: -3.65%
growth inhibition [4]: -32%
growth inhibition [5]: -5.2%
growth inhibition [6]: -18.1%

CCOC(=O)C[Se]CC(=O)OCC
growth inhibition [1]: -8.65%
growth inhibition [2]: 11.2%
growth inhibition [3]: 11.2%
growth inhibition [4]: -14.2%
growth inhibition [5]: 43.8%
growth inhibition [6]: 28.3%

CC(=O)Cc1ccc2c(c1)OCO2
growth inhibition [1]: 13.2%
growth inhibition [2]: -11.4%
growth inhibition [3]: -0.35%
growth inhibition [4]: 1.1%
growth inhibition [5]: -16.9%
growth inhibition [6]: 22.9%

Cc1ccc(NC(=O)N(C)N=O)cc1
growth inhibition [1]: -3.5%
growth inhibition [2]: 5.5%
growth inhibition [3]: -4.3%
growth inhibition [4]: -11.3%
growth inhibition [5]: -6.05%
growth inhibition [6]: -4.45%

O=C(O)c1ccccc1/C=N\NC(=S)NC1CN2CCC1CC2 (stereo not given)
growth inhibition [1]: 9.45%
growth inhibition [2]: 6.25%
growth inhibition [3]: 6.85%
growth inhibition [4]: -0.5%
growth inhibition [5]: 34.6%
growth inhibition [6]: -18.6%

C[N+](C)(C)CC1CCC/C1=N/O (stereo not given)
growth inhibition [1]: 44.8%
growth inhibition [2]: 13.4%
growth inhibition [3]: -0.5%
growth inhibition [4]: 9.95%
growth inhibition [5]: 26.8%
growth inhibition [6]: 34.9%

C=Cn1nnnc1N
growth inhibition [1]: -3%
growth inhibition [2]: 2.05%
growth inhibition [3]: -10.3%
growth inhibition [4]: 8.6%
growth inhibition [5]: 14.3%
growth inhibition [6]: 4.5%

C[C@]12CC[C@H]3[C@@H](CCC4=C[C@@H](OC5OCC(OC6OC(CO)C(O)C(O)C6O)C(O)C5O)CC[C@@]43C=O)[C@@]1(O)CCC2C1=CC(=O)OC1 (stereo not given in full)
growth inhibition [1]: -31.8%
growth inhibition [2]: -20.4%
growth inhibition [3]: -29.6%
growth inhibition [4]: -4.1%
growth inhibition [5]: -16.7%
growth inhibition [6]: 2.2%

CCOC(=O)C(N)C[S][Sn]([CH3])([CH3])[Cl] (stereo not given)
growth inhibition [1]: 19.1%
growth inhibition [2]: 21.8%
growth inhibition [3]: 20.6%
growth inhibition [4]: 18.2%
growth inhibition [5]: 21.7%
growth inhibition [6]: -26.6%

COc1cc(C=O)cc(OC)c1OC
growth inhibition [1]: 1.45%
growth inhibition [2]: -10.6%
growth inhibition [3]: 5.25%
growth inhibition [4]: -14.1%
growth inhibition [5]: -7.1%
growth inhibition [6]: -20.1%

O=C=Nc1ccc(Br)cc1
growth inhibition [1]: 25.6%
growth inhibition [2]: 11.6%
growth inhibition [3]: 15.8%
growth inhibition [4]: -17.2%
growth inhibition [5]: 23.9%
growth inhibition [6]: 29.4%

c1ccc(CN2C3c4ccccc4C2c2ccccc23)cc1
growth inhibition [1]: -0.15%
growth inhibition [2]: -2.2%
growth inhibition [3]: -4%
growth inhibition [4]: -12.3%
growth inhibition [5]: -2.8%
growth inhibition [6]: 3%

CCCn1cc2c3c(cccc31)[C@H]1C[C@@H](C)CN(C)[C@@H]1C2
growth inhibition [1]: 49.4%
growth inhibition [2]: 45.4%
growth inhibition [3]: 41%
growth inhibition [4]: 45.1%
growth inhibition [5]: 44%
growth inhibition [6]: 36.5%

O=C1N=NC(Cl)c2ccccc21 (stereo not given)
growth inhibition [1]: -20.6%
growth inhibition [2]: -13.5%
growth inhibition [3]: -19.1%
growth inhibition [4]: 2.65%
growth inhibition [5]: -17.9%
growth inhibition [6]: -10.8%

[C-]#[N+]CS(=O)(=O)c1ccc(C)cc1
growth inhibition [1]: -17.4%
growth inhibition [2]: -11.1%
growth inhibition [3]: -7.3%
growth inhibition [4]: 11.1%
growth inhibition [5]: 3.85%
growth inhibition [6]: 1.4%

O=C(N/N=C/c1ccc(N(CCCl)CCCl)cc1)c1ccc(N(CCCl)CCCl)cc1
growth inhibition [1]: 30.6%
growth inhibition [2]: 4.65%
growth inhibition [3]: 26.6%
growth inhibition [4]: 37.8%
growth inhibition [5]: 4.55%
growth inhibition [6]: 7.9%

OC1NC2CC3NC(O)C(O)NC3CC2NC1O (stereo not given)
growth inhibition [1]: -16.6%
growth inhibition [2]: -4.25%
growth inhibition [3]: 12.7%
growth inhibition [4]: 22.9%
growth inhibition [5]: 16.1%
growth inhibition [6]: 11.4%

CC(C)(O)/C=C/C(=O)[C@](C)(O)[C@H]1[C@H](O)C[C@@]2(C)[C@@H]3CC=C4[C@@H](C[C@H](O)C(=O)C4(C)C)[C@]3(C)C(=O)C[C@]12C
growth inhibition [1]: 8.3%
growth inhibition [2]: -14.6%
growth inhibition [3]: -6.7%
growth inhibition [4]: 0.55%
growth inhibition [5]: -12.8%
growth inhibition [6]: 1.8%

C1=CC2C=CC(C=C1)[PH+]2c1ccccc1.C1=CC2C=CC(C=C1)[PH+]2c1ccccc1.[C-]#[O+].[C-]#[O+].[C-]#[O+].[Fe] (stereo not given)
growth inhibition [1]: -20.1%
growth inhibition [2]: 4.4%
growth inhibition [3]: -6.6%
growth inhibition [4]: 26.1%
growth inhibition [5]: 10.6%
growth inhibition [6]: -4.85%

O=[As](O)(O[As](=O)(O)c1ccccc1)c1ccccc1
growth inhibition [1]: 24.4%
growth inhibition [2]: 18.1%
growth inhibition [3]: 17.1%
growth inhibition [4]: 5%
growth inhibition [5]: -0.05%
growth inhibition [6]: 28.5%

CCC(CC)C(=O)Cl
growth inhibition [1]: -3.8%
growth inhibition [2]: -4.6%
growth inhibition [3]: -33.2%
growth inhibition [4]: -13.1%
growth inhibition [5]: -1.35%
growth inhibition [6]: -22.9%
